Laboratory results taken from PubChem BioAssay (NCATS).
Results filed as inconclusive are left out. Active and inactive are the calls of the source. The call rests on the fitted dose curve; in most records, active means well fitted curve in the direction sought with a large enough effect; inconclusive means small, poorly fitted or top-dose-only effect, or another doubt; inactive means no such curve, though single readings can be large; an effect the other way counts as inactive or inconclusive.

How the values were obtained:
[1] = ZIKV-mCherry secondary qHTS for Zika virus inhibitors (AID 1347158); further: top concentration of the series differs between compounds
How it was run: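 Vero cells, 5,000/well, plated overnight at 37 °C, then compound added and infected with recombinant ZIKV-mCherry at MOI 1 for 48-72 h. PFA-fixed, Hoechst nuclear stain, high-content imaging; cells with mCherry intensity above 450 RFU scored infected, reported as percent infection.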

[2] = Confirmatory screen NINDS Rhodamine qHTS for Zika virus inhibitors (AID 1347161); further: nearly all actives have a fitted effect of over 60% in size; further: potency means the concentration at half of the fitted maximal effect;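 on activity change, negative = inhibition: purified Zika NS2B-NS3 protease with linked NS2B cofactor domain and Rhodamine110 peptide substrate; series mostly up to about 110 µM; plate controls were no-inhibitor control for no effect and no-enzyme control for full effect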
How it was run: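 Kinetic fluorescence (Ex 480 nm, Em 540 nm) over 15 min with 1.5 microM Rhodamine110 peptide and 25 nM linked protease.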

[3] = tested on: Zika virus NS2B-NS3 protease (linked); assay: 384 well plate NINDS AMC confirmatory qHTS for Zika virus inhibitors (AID 1347163); further: potency means the concentration at half of the fitted maximal effect; nearly all actives have a fitted effect of over 50% in size
How it was run: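 Linked protease 5/30/60 nM final; cpds up to 1 mM final, ~15 min preinc. Substrate Ac-VKTGKR-AMC 30 microM final. RT, dark, 25 min; FI ex 355/em 460; normalized to no-enzyme/no-inhibitor ctrls.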

[4] = tested on: Zika virus NS2B-NS3 protease (linked construct); assay: 384 well plate NINDS Rhodamine confirmatory qHTS for Zika virus inhibitors (AID 1347164);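 further: fluorescence from protease cleavage of Ac-LKRR-rhodamine 110 substrate; potency means the concentration at half of the fitted maximal effect; nearly all actives have a fitted effect of over 65% in size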
How it was run: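 Linked protease at a final 5 nM, 30 nM or 60 nM was preincubated ~15 min with compounds, then given 10 microM Ac-LKRR-Rhodamine 110. Fluorescence (ex 485/em 538 nm) after 25 min in the dark at room temperature.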

[5] = Tertiary RLuc qRT-PCR qHTS assay for Zika virus inhibitors (AID 1347169); further: top concentration of the series differs between compounds; on the % scale 0 is the no-effect control and ±100 the full control effect; nearly all actives have a fitted effect of over 55% in size
How it was run: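 Vero cells (1,000 per well) plated overnight at 37 degrees C, treated with compound in DMSO, then infected with recombinant ZIKV-RLuc (Cambodian) at MOI 1-2 for 48-72 hrs. Live-cell Renilla luciferase substrate added; luminescence read after 1-1.5 hrs.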

[6] = qHTS to identify inhibitors of the type 1 interferon - major histocompatibility complex class I in skeletal muscle: primary screen against the NCATS LOPAC collection (AID 1347405);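 further: lytic HiBiT luminescence reporting HLA-B protein level; on the % scale 0 is the no-effect control and ±100 the full control effect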
How it was run: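 Immortalized human C25cl48 myoblasts with HiBiT knocked into endogenous HLA-B*08:01 were stimulated with 4.0 ng/ml IFN-beta and given compounds in a 7-point, 1:4.3 titration from 46 uM final; after 24 hrs, lytic HiBiT luminescence was read.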

[7] = qHTS for inhibitors of adenylyl cyclases using a fission yeast platform: a pilot screen against the NCATS LOPAC library (AID 1347410);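 further: plate controls were DMSO vehicle for no effect and DPI positive control for full effect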
How it was run: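 S. pombe CHP2027 (AC9-GNAS-PDE4D2) carrying a PKA-repressed fbp1-GFP reporter was exposed to LOPAC compounds (final up to 57 µM) for 18 h at 30C in the dark, in EMM with histidine, lysine and uracil; GFP gain-of-signal read by laser scanning cytometry.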

[8] = Validation qHTS assay for inhibitors of Activation Induced Cytidine Deaminase (AID): UDG Counterscreen signal (AID 1347427); further: 0% is about no effect
How it was run: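 Counterscreen read of UDG activity (2 U/mL, 4/3x) in the FRET deamination format with AID (1 uM, 4/3x), DJC20/DJC23 substrates (250 nM, 4x), 4 h at room temperature. NaOH stop, fluorescence at 560 ex/665 em.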

[9] = biological target: Single-stranded DNA cytosine deaminase (Homo sapiens) (UniProt Q9GZX7); assay: Validation qHTS assay for inhibitors of Activation Induced Cytidine Deaminase (AID): AID signal (AID 1347429); further: on the % scale 0 is the no-effect control and ±100 the full control effect
Single-stranded DNA cytosine deaminase (Homo sapiens), sequence (Q9GZX7 whole entry, looked up): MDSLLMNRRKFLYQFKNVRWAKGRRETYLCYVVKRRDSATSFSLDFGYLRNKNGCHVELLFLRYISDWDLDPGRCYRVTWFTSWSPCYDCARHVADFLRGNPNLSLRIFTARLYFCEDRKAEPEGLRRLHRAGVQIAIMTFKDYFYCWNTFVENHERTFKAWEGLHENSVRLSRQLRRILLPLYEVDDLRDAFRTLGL
How it was run: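 AID and UDG were combined and compounds added at final up to 114 uM, then DJC20/DJC23 FRET substrate was added for 4 hr at room temperature. NaOH was then added for 30 min before fluorescence was read at 540/590 nm.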

[10] = Primary qHTS for inhibitors of La Crosse Virus (LACV) - induced cell death in SH-SY5Y cells (AID 1508616);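 further: top concentration of the series differs between compounds; 0% = infected DMSO wells and 100% = uninfected DMSO wells; higher means more rescue of cells from virus-induced death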
How it was run: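 Luminescent ATP readout (ATPLite 1step, 5 min room temperature) measured rescue from LACV-induced death after 6 days of infection at 0.01 MOI; normalized to infected DMSO wells and uninfected DMSO wells.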

[11] = tested on: Zika virus NS2B-NS3 protease (linked construct); assay: Primary screen NINDS Rhodamine qHTS for Zika virus inhibitors (AID 1347160); further: nearly all actives have a fitted effect of over 55% in size
How it was run: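 Purified NS2B-NS3 protease with the NS2B hydrophilic domain joined by a flexible linker (25 nM) in 10 mM Tris-HCl pH 8.0, 0.01% Tween 20, preincubated 15 min at RT with compound; Rhodamine110 peptide substrate 1.5 µM; fluorescence change over 15 min; 4-parameter Hill fit.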

[12] = biological target: Lysine-specific demethylase 5B (Homo sapiens) (UniProt Q9UGL1); assay: Optimization screen for KDM5B Histone Demethylases FDH coupled qHTS against the LOPAC library (AID 1347166); further: 0% is about no effect
Lysine-specific demethylase 5B (Homo sapiens), sequence (Q9UGL1 whole entry, looked up): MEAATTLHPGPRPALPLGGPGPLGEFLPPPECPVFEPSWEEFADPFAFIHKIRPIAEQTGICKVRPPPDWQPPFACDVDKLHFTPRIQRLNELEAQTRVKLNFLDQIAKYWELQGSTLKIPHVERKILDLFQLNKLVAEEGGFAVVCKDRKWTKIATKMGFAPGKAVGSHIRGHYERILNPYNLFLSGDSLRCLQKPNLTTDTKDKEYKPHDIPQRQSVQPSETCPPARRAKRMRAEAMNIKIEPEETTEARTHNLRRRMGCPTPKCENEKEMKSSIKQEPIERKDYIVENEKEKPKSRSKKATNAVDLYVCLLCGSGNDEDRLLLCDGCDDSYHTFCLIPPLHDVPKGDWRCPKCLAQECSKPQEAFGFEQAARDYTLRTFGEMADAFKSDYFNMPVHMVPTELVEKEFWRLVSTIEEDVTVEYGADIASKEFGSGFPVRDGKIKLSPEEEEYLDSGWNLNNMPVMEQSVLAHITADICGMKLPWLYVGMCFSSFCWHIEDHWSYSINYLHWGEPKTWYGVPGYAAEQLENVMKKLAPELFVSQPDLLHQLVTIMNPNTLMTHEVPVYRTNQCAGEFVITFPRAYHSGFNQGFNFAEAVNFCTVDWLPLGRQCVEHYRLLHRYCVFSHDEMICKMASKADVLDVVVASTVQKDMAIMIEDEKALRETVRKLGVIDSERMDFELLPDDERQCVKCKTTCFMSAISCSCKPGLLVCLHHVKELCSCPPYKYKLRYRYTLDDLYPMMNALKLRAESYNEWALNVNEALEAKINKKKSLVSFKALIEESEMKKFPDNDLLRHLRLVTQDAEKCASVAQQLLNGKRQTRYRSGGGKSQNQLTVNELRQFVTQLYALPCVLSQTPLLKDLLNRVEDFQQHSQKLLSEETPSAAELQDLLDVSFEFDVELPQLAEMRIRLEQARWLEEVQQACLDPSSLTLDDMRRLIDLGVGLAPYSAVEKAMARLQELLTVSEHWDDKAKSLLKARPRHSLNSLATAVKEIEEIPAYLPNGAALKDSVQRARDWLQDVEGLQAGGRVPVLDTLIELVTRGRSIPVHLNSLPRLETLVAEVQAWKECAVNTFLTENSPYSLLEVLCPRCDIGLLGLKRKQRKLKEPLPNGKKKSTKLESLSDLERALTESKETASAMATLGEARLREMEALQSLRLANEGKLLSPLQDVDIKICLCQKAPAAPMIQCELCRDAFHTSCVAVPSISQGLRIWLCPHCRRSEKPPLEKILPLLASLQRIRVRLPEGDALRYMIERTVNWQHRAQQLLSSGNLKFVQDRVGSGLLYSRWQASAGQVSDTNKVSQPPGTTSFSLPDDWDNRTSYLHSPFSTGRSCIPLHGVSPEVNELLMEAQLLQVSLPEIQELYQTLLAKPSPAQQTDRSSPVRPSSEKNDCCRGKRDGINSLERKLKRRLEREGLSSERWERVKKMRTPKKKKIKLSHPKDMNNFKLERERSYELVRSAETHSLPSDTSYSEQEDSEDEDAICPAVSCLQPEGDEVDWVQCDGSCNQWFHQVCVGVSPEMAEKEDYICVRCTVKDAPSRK
How it was run: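 KDM5BDeltaAP (200nM final) preincubated 10 min with compound, then 12.5uM H3K4Me3, 25uM a-ketoglutarate, ascorbate, Fe(II), NAD+ and FDH added; 50mM HEPES pH 7.5, 0.01% Tween-20. NADH fluorescence (340/450 nm) change over 30 min, room temperature.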

[13] = Vero cells viability qHTS for Zika virus inhibitors (AID 1347167); further: on the % scale 0 is the no-effect control and ±100 the full control effect
How it was run: (§1)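 Compounds were tested in concentration series on cells grown in DMEM containing 4% FBS. After 24 to 48 hours, cellular ATP was measured by luminescence with CellTiter Glo.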

[14] = HepG2 cells viability qHTS for Zika virus inhibitors (AID 1347168); further: on the % scale 0 is the no-effect control and ±100 the full control effect
How it was run: as §1

[15] = qHTS to identify inhibitors of the type 1 interferon - major histocompatibility complex class I in skeletal muscle: primary screen against the NCATS Pharmaceutical Collection (AID 1347407)
How it was run: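 Immortalized human myoblasts (C25cl48) with HiBiT knocked into endogenous HLA-B*08:01 were stimulated with 4 ng/ml IFN-beta and treated with compounds (8-point, 1:5, top 46 uM final) for 24 h at 37 C; HiBiT lytic luminescence read.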

[16] = qHTS to identify inhibitors of the type 1 interferon - major histocompatibility complex class I in skeletal muscle: primary screen against the NCATS Mechanism Interrogation Plate v5.0 (MIPE) Libary (AID 1347411);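 further: plate controls were vehicle for no effect and reference inhibitor for full effect; nearly all actives have a fitted effect of over 65% in size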
How it was run: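 Immortalized human C25cl48 myoblasts with HiBit knocked into endogenous HLA-B*08:01 were stimulated with 4.0 ng/ml IFN-beta and exposed to compounds (11-point 1:3 titration, top 46 uM final) for 24 hrs at 37 C; HiBiT lytic luminescence measured.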

[17] = biological target: Protein phosphatase 1D (Homo sapiens) (UniProt O15297); assay: RapidFire Mass Spectrometry qHTS Assay for Modulators of WT P53-Induced Phosphatase 1 (WIP1) (AID 1347424);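 further: amount of dephosphorylated VEPPL-S-QETFS peptide product formed by WIP1; series mostly up to about 63 µM; plate controls were DMSO wells for no effect and GSK830371 inhibitor control at 10 µM for full effect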
Protein phosphatase 1D (Homo sapiens), sequence (O15297 whole entry, looked up): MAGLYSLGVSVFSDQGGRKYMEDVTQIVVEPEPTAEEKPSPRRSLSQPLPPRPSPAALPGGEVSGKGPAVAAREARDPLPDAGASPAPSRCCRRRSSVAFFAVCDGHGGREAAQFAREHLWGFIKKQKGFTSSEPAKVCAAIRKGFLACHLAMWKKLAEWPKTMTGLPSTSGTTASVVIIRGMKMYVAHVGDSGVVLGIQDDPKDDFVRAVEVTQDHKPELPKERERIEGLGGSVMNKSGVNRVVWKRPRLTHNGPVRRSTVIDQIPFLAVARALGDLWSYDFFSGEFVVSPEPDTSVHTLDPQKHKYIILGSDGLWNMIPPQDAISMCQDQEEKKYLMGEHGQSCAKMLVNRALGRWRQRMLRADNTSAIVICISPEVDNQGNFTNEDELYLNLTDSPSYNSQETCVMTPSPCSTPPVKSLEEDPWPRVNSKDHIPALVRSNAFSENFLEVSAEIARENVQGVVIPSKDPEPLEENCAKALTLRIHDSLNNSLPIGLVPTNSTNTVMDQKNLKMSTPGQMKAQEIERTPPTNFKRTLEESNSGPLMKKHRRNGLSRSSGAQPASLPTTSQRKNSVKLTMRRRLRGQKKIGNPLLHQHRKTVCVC
How it was run: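 10 nM WIP1 + cpd, 1 h RT; + 2 uM VEPPL-pS-QETFS, 5 min RT; stop 0.5% formic acid; labelled product standard 1 uM; RapidFire MS. Buffer 50 mM Tris pH 7.5, 30 mM MgCl2, 1 mM TCEP.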

[18] = biological target: Protein phosphatase 1D (Homo sapiens) (UniProt O15297); assay: Rhodamine-PBP qHTS Assay for Modulators of WT P53-Induced Phosphatase 1 (WIP1) (AID 1347425); further: % of control where 0% means no effect
How it was run: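 WIP1 (5 nM final) was preincubated with compound for 1 hour at room temperature. It then dephosphorylated 10 uM VEPPL-pS-QETFS peptide in Tris-HCl pH 7.5 with 30 mM MgCl2. Released Pi was detected by 10 uM Rh-PBP fluorescence (ex 525/em 598 nm) read at 1-min intervals for 11 min, as delta f1 - f0.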

[19] = tested on: Zika virus NS2B-NS3 protease (unlinked complex); assay: Primary screen GU Rhodamine qHTS for Zika virus inhibitors: Unlinked NS2B-NS3 protease assay (AID 1347159); further: on the % scale 0 is the no-effect control and ±100 the full control effect; nearly all actives have a fitted effect of over 60% in size
How it was run: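 Noncovalent NS2B hydrophilic domain/NS3 protease complex (25 nM final) in 10 mM Tris-HCl pH 8.0, 0.01% Tween 20, preincubated 15 min with compounds (up to 114 microM), then 1.5 microM Rhodamine110 substrate. Fluorescence change over 15 min fitted to 4-parameter Hill.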

O=c1c(O)c(-c2cc(O)c(O)c(O)c2)oc2cc(O)cc(O)c12
active: Potency [2] 14.1 µM | Potency [3] 158 µM | Potency [4] 39.8 µM
inactive: Potency [1] | activity change, negative = inhibition [5] 40.4% [at 3.57 µM] | Potency [6] | outcome [7] | Potency [8] | outcome [9] | Potency [10]

COc1c(O)cc2c(c1O)[C@@H]1O[C@H](CO)[C@@H](O)[C@H](O)[C@H]1OC2=O
inactive: Potency [11]

Cc1c(OCC(F)(F)F)ccnc1CS(=O)c1nc2ccccc2[nH]1 (stereo not given)
inactive: Potency [2] | outcome [12] | Potency [13] | Potency [14] | Potency [5] | Potency [6] | Potency [15] | outcome [7] | Potency [16] | Potency [17] | outcome [18] | Potency [8] | outcome [9] | Potency [10]

CC(=O)NC[C@H]1CN(c2ccc(N3CCOCC3)c(F)c2)C(=O)O1
inactive: Potency [19] | Potency [11] | Potency [6] | outcome [7]

O=c1c(O)c(-c2ccc(O)cc2O)oc2cc(O)cc(O)c12
inactive: Potency [1] | Potency [5] | Potency [6] | outcome [7] | Potency [16] | Potency [8] | outcome [9] | Potency [10]
active: Potency [2] 12.6 µM | Potency [3] 141 µM | Potency [4] 50.1 µM
